Screens (PubChem)
KCNQ2 enhance = potentiators of rat KCNQ2 potassium channel; hit rate 0.54% among 310,000; O88943; B-score at 10 µM; CHO-K1 KCNQ2, FluxOR thallium flux fluorescence; active compounds read high;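 active means fluorescence ratio B-score at least 3 SD of library B-scores, with initial fluorescence B-score within 3 of them, cut at about 5.3 in these data; same plate scores as AID 2156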;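 further: B-score of peak minus minimum over baseline fluorescence ratio after K+ and Tl+ stimulus; positive B-score means potentiation of KCNQ2 with more thallium influx and brighter signal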
KCNQ2 inh = blocks the rat KCNQ2 potassium channel; O88943; CHO-K1 KCNQ2, FluxOR thallium flux, 20 min; active compounds read low; B-score at 10 µM; hit rate 1.1% among 310,000; AID 2156;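 active means fluorescence ratio B-score at most minus 3 library SDs, with starting brightness B-score within 2 library SDs, cut at about -5.5 in these data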
Numbers stand for hits; 0 = inactive; - = no result given. This is a sample that favours compounds with a hit; in the whole collection about 1.6% have one here.

SMILES | KCNQ2 enhance | KCNQ2 inh
COC(=O)C(Cc1ccccc1)NC(=O)COc1ccc(C(C)(C)C)cc1 (configuration not stated) | 0 | -5.6
COc1ccccc1CNC(=O)C1CCCN(S(=O)(=O)c2ccc3c(c2)C(C)(C)C(=O)N3C)C1 (configuration not stated) | - | 0
O=Cc1coc2ccc3ccccc3c2c1=O | 0 | -8.08
O=[N+]([O-])c1ccc(Nc2ccccc2)c2nonc12 | 0 | 0
O=C(N/N=C/c1ccccc1)c1ccc(OCc2ccccc2)cc1 | 0 | 0
CCCN(CCC)C(C(=O)Nc1cccc(OC)c1)c1ccccc1 (configuration not stated) | 0 | -5.93
O=[N+]([O-])c1cc(Br)c(Nc2ccccc2)c([N+](=O)[O-])c1 | - | 0
CCCCN1C(=O)/C(=C2\SC(N3CCCCC3)=NC2=O)c2ccccc21 | 0 | 0
O=C(O)CC1(CC(=O)Nc2ccc(Br)cc2)CCCCC1 | 0 | -7.58
COc1ccc(OC)c(NC(=O)c2cc3oc4ccccc4c3cc2O)c1 | - | 0
COc1ccc(N=C2S/C(=C\c3ccc(Cl)c([N+](=O)[O-])c3)C(=O)N2CCN(C)C)cc1 | 0 | -5.6
COc1ccccc1C(=O)NCC(=O)n1nc(C)cc1C | - | 0
CCCCS(=O)(=O)/C=C\C=C/S(=O)(=O)CCCC | 6.7 | 0
O=C(NC(=S)N1CCN(Cc2ccc3c(c2)OCO3)CC1)c1ccc(Cl)cc1 | 8.94 | 0
CN(C)CCNc1ncnc2oc(-c3ccccc3)c(-c3ccccc3)c12 | - | 0
Cc1sc2nc(C(C)C)nc(SCC(=O)N3CCN(C(=O)c4ccco4)CC3)c2c1C | 13 | 0
S=C(Nc1ccc(Cl)cc1Cl)NC1CCN(Cc2ccccc2)CC1 | 0 | 0
CCOC(=O)C1(CCOc2ccccc2)CCN(Cc2ccc(OCC)c(CO)c2)CC1 | 0 | 0
CC(C)Cc1csc(NC(=O)c2ccc(Cl)cc2)c1C(=O)O | 5.6 | 0
C=CCn1c(/N=C/c2ccc(OC)cc2)nc2ccccc21 | 0 | 0
COCc1cc(Sc2ccc(Br)cc2)nc(-c2ccccc2)n1 | - | 0
O=C(C1=C[C@@H](C2CCCCC2)C[C@@H](OCc2ccc(CO)cc2)O1)N1CCN(Cc2ccccc2)CC1 | 0 | -6.5
CCOC(=O)CSc1[nH]c2cc(OC)ccc2c1[N+](=O)[O-] | 0 | 0
CC(NC(=O)NC1CCCCC1)c1ccccc1 (configuration not stated) | 13 | 0
O=C(NCc1ccc(F)cc1)C(c1ccccc1)N(C(=O)c1csnn1)c1ccccc1 (configuration not stated) | - | 0
SMILES | KCNQ2 enhance | KCNQ2 inh
O=C(N/N=C/c1cccc([N+](=O)[O-])c1O)c1cccs1 | 6 | 0
O=C(CN1C(=O)C2CCCCC2C1=O)Nc1nc2ccc(F)cc2s1 (configuration not stated) | 0 | -6.2
CC(C)OC(=O)C1C(=O)CC(C)(O)C(C(=O)OC(C)C)C1c1cccc([N+](=O)[O-])c1 (configuration not stated) | - | 0
c1csc(-c2cn3ccc4ccccc4c3n2)c1 | 0 | 0
COc1ccc(C)cc1NC(=O)CN(c1ccc(F)cc1)S(C)(=O)=O | 0 | 0
Cc1onc(-c2ccccc2)c1C(=O)OCC(=O)Nc1ccc2c(c1)OCO2 | - | 0
CS(=O)(=O)N(CC(=O)N1CCc2ccccc2C1)c1cccc(F)c1 | - | 0
Cc1ccc(-c2cc(C(=O)NCc3ccccn3)c3ccccc3n2)cc1C | 0 | -6.1
O=C(CSCc1ccccc1)Nc1cccc(F)c1 | - | 0
O=C(CSc1nnc(SCc2ccc(Cl)cc2)s1)N/N=C/c1c(Cl)cccc1Cl | 5.4 | 0
Cc1ccc(CC(=O)Nc2nncs2)cc1 | - | 0
COc1cc(C)ccc1OCc1cc(C(=O)NC(C)Cn2cncn2)no1 (configuration not stated) | - | 0
CN(C(=O)CSc1ncnc2scc(-c3ccccc3)c12)C1CCS(=O)(=O)C1 (configuration not stated) | 0 | 0
COCc1cc(Sc2ccc(Cl)cc2)nc(-c2ccccc2)n1 | 0 | -5.9
O=C(Oc1ccc(Br)cc1C(=S)N1CCOCC1)c1ccccc1 | - | 0
O=C(COc1ccc(F)cc1)c1ccc2c(c1)CCCC2 | - | 0
Cc1csc(C(=O)O)c1NC(=O)c1ccc(F)cc1 | - | 0
CC(C)OC(=O)/C(=C\c1ccccc1)NC(=O)c1ccccc1 | 0 | -5.6
O=C(CCN1CCCC1)c1cccs1 | - | 0
Cc1ccccc1C(=O)Nc1ccccc1N1CCCCC1 | - | 0
O=C(NCc1cccnc1)c1nc(-c2ccc(C(F)(F)F)cc2)no1 | 0 | 0
CCOC(=O)CCSc1nc(C(C)(C)C)cc(C(F)(F)F)c1C#N | - | 0
CCN1CCN(CCCNC(=O)c2ccc3c(c2)N(Cc2ccc(C)cc2)CCS3)CC1 | 0 | 0
